Consider ten molecules from PubChem BioAssay (Tox21).

Inconclusive results are not listed. Unmarked numbers belong to inactive results. The source made the active and inactive calls. The call rests on the fitted dose curve; in most records, active means well fitted inhibition curve with a large enough effect in the repeat runs; inconclusive means weak or mixed curves; inactive means flat fitted curve, though single readings scatter.
On the % scale 0 is the no-effect control and ±100 the full control effect; potency means the concentration at half of the fitted maximal effect.

Voltage-gated inwardly rectifying potassium channel KCNH2 (Homo sapiens), sequence (Q12809 whole entry, looked up): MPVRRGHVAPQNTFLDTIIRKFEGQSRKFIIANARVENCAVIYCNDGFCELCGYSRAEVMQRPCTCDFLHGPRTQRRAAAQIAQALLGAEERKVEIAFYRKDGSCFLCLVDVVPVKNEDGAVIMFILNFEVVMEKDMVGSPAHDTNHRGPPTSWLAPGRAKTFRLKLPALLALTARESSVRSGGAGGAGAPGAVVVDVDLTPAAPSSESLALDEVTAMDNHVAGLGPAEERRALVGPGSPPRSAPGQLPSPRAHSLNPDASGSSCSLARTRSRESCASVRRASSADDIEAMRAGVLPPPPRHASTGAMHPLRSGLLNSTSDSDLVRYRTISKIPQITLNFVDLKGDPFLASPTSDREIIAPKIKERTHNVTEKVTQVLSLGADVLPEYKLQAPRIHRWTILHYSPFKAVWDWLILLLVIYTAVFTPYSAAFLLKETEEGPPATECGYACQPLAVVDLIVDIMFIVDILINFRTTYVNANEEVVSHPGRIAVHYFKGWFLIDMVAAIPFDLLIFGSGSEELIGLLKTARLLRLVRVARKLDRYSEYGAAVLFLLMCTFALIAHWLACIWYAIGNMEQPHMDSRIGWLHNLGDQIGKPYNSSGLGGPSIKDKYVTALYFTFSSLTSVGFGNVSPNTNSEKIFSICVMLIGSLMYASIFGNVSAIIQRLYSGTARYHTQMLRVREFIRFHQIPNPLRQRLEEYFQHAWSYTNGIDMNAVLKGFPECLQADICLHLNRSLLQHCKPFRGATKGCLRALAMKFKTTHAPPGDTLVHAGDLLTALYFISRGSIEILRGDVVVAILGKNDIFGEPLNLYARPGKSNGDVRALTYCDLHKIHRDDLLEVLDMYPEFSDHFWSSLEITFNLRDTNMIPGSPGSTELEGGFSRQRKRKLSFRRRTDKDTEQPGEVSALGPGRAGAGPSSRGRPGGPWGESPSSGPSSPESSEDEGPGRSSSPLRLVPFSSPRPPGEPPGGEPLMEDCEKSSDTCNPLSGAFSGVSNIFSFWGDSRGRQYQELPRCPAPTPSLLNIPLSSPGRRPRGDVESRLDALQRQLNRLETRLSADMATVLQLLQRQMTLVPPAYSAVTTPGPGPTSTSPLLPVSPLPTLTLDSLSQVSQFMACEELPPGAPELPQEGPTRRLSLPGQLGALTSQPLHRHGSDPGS

The test has as its target Voltage-gated inwardly rectifying potassium channel KCNH2 (Homo sapiens) (UniProt Q12809). The test is described as follows: Human Ether-a-go-go-Related Gene (hERG) channel small molecule antagonists: fluorescence cell-based qHTS assay (AID 1671200). Further: nearly all actives have a fitted effect of over 50% in size.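 On activity change, negative = inhibition: hERG-expressing U2OS cells given a thallium stimulus after FluxOR II dye loading.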 The settings on record: hERG-U2OS cells, FluxOR thallium flux fluorescence; series mostly up to 76.8 µM; activity change, negative = inhibition: at the top concentration. An outline of the steps: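 Read-out: thallium influx as a surrogate for potassium, tracked as fluorescence (480 nm ex/540 nm em) every second for 2 min after Stimulus Buffer addition in dye-loaded hERG-U2OS cells.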
(The hERG channel carries a current that helps repolarise heart muscle cells.)
`Cc1ccc(N)cc1O`: the “activity change, negative = inhibition” value is 1.43%.

`O=C(O)CCn1c2c(c3ccccc31)C[C@H](NS(=O)(=O)c1ccc(F)cc1)CC2`: the “activity change, negative = inhibition” value is -0.974% [at 35.3 µM].

Take `C[n+]1c2cc(N)ccc2cc2ccc(N)cc21` (tested in a mixture with another compound): the “activity change, negative = inhibition” value was 4.63% [at 35.3 µM].

As to `O=C(Nc1ccc(Cl)cc1)Nc1ccc(Cl)c(C(F)(F)F)c1`, the “activity change, negative = inhibition” value was -16.7% [at 35.3 µM].

On to `CCO[Si](C)(C)OCC`, for which the “activity change, negative = inhibition” value is -1.33%.

As for `Cc1cccc(N(C)C)c1`, the “activity change, negative = inhibition” value was 5.87%.

In the case of `Cc1cc2c(C(C)C)c(O)c(O)c(C=O)c2c(O)c1-c1c(C)cc2c(C(C)C)c(O)c(O)c(C=O)c2c1O`, the “activity change, negative = inhibition” value was -7.54% [at 35.3 µM].

In the case of `O=C1NC2CCCCN2C12CCN(CCCN1c3ccccc3CCc3ccc(Cl)cc31)CC2` (stereo not given), the Potency is 0.756 µM (active).

For `CN(C)c1ccc(N=NS(=O)(=O)O)cc1`, the “activity change, negative = inhibition” value was 0.666%.

As for `C/C=C/C(=O)Oc1c(CCCCCC(C)C)cc([N+](=O)[O-])cc1[N+](=O)[O-]`, the Potency is 21.9 µM (active).
